This note sets out measurements from PubChem BioAssay (Tox21).

Records with an inconclusive call do not appear. Entries that show only a call come without a potency. Active and inactive are the calls of the source. The call rests on the fitted dose curve.

This assay can be described thus: p53 small molecule agonists, cell-based qHTS assay with human liver microsomes: qHTS cell viability counter screen (AID 1963579). Further: nearly all actives have a fitted effect of over 45% in size. The following applies: p53RE-bla HCT-116 viability, ATP luminescence, 16 h, HLM; series mostly up to 66 µM. An excerpt:
National Center for Advancing Translational Sciences [NCATS]
Division of Preclinical Innovation [DPI]
U.S. Environmental Protection Agency [EPA]
National Institutes of Environmental Health Sciences [NIEHS]
National Toxicology Program [NTP]
U.S. Food and Drug Administration [FDA]
p53, a tumor suppressor protein, is activated following cellular insult, including DNA damage and other cellular stresses. The activation of p53 regulates cell fate by inducing DNA repair, cell cycle arrest, apoptosis, or cellular senescence. The activation of p53, therefore, is a good indicator of DNA damage and other cellular stresses. […] The activation of the reporter gene under culture conditions can be detected by fluorescence intensity. This cell line was used to screen the Tox21 10K compound library in the condition of presence of human liver microsomes and to identify agonists that activate the p53 signaling pathway after in vitro metabolic activation (Ooka et al., Archive of Toxicology 96:1975-1987, 2022).
Tox21 Assay Protocol Summary:
The p53RE-bla cells were dispensed at 4,000cells/3ul/well in 1536-well black-clear bottom plates. After the assay plates were incubated at 37 C, 5% CO2 incubator for 5 hours, 23 nL of compounds dissolved in DMSO, positive controls or DMSO only was transferred to the assay plate. Following compound addition, 3 uL of human liver microsomes (XenoTech, Kansas City, KS) at final concentration of 0.5 mg/mL and 1uL of B-Nicotinamide adenine dinucleotide 2'-phosphate (NADPH) at final concentration of 0.5 mg/mL were transferred to the assay plate. The plates were incubated at 37 C for 16 hours. 1 uL of LiveBLAzer detection mixture was added to each well and the plates were incubated at room temperature in the dark for 2 h. Fluorescence intensity at 460 and 530 nm emission and 405 nm excitation were measured by an Envision plate reader. For cell viability readout that measures cytotoxicity, 4 ul/well of CellTiter-Glo reagent was added into the assay plates using a Flying Reagent Dispenser. After 30 min incubation at room temperature, the luminescence intensity in the plates was measured using a ViewLux plate reader.
In general terms: qHTS replaces the single test concentration by a dilution series.
`Cc1ncc(CO)c(CO)c1O`: the Potency result is “inactive”.

Turning to `Nc1ncnc2nc[nH]c12`, the Potency result was “inactive”.

With `C=C1C2CCC(C2)C1(C)C` (stereo not given), the Potency entry is “inactive”.

For the compound `CCOC(=O)NNc1nncc2ccccc12`, the Potency result was “inactive”.

For the compound `C=CCc1ccc(OC)c(OC)c1`, the Potency entry was “inactive”.

On to `NC(=O)c1cnccn1`, for which the Potency result is “inactive”.

For `Cc1ccnc2c1NC(=O)c1cccnc1N2C1CC1`, the Potency entry is “inactive”.

Consider `O=C(O)CS`, for which the Potency entry is “inactive”.

Regarding `O=c1n(CC2CO2)c(=O)n(CC2CO2)c(=O)n1CC1CO1` (stereo not given), the Potency entry was “inactive”.

Regarding `COc1ccc2[nH]cc(CCNC(C)=O)c2c1`, the Potency entry is “inactive”.

Turning to `CCCCCC(N)=O`, the Potency result was “inactive”.

On to `OC[C@@H](O)[C@@H](O[C@@H]1O[C@H](CO)[C@H](O)[C@H](O)[C@H]1O)[C@H](O)[C@@H](O)CO`, for which the Potency entry is “inactive”.

For the compound `C=CCCCCCCCCC(=O)O`, the Potency entry was “inactive”.

On to `Nc1c2c(nc3ccccc13)CCCC2`, for which the Potency result is “inactive”.

With `COC(=O)c1ccc(C=O)cc1`, the Potency entry was “inactive”.

Take `Cc1nnc(NS(=O)(=O)c2ccc(N)cc2)s1`: the Potency entry was “inactive”.

Regarding `CC(O)CN(CCN(CC(C)O)CC(C)O)CC(C)O` (stereo not given), the Potency result was “inactive”.

Consider `CC(C)(CO)CO`, for which the Potency entry is “inactive”.

As to `O=C(O)c1cccc([N+](=O)[O-])c1`, the Potency entry was “inactive”.

In the case of `Cc1ccc(C(C)C)c(O)c1`, the Potency result was “inactive”.

As for `Cc1cn([C@H]2C[C@H](N=[N+]=[N-])[C@@H](CO)O2)c(=O)[nH]c1=O`, the Potency entry was “inactive”.

For `CN1C(C(=O)Nc2ccccn2)=C(O)c2ccccc2S1(=O)=O`, the Potency result was “inactive”.

Take `O=C1CCc2ccccc2O1`: the Potency entry was “inactive”.

As to `c1ccc2c(c1)ccc1ccccc12`, the Potency entry was “inactive”.

Turning to `CCOc1ccc(NC(C)=O)cc1`, the Potency entry is “inactive”.

On to `O=C(O)c1ccc(S(=O)(=O)N(Cl)Cl)cc1`, for which the Potency entry is “inactive”.

`COc1ccc(NC(C)=O)cc1N`: the Potency entry was “inactive”.

With `CCc1cccc(CC)c1N`, the Potency result is “inactive”.

In the case of `Cc1[nH]c(=O)c(C#N)cc1-c1ccncc1`, the Potency result was “inactive”.

As for `CCCCCCCCCCC(CO)CCCCCCCC` (stereo not given), the Potency result is “inactive”.

With `C/C=C/C(=O)N(CC)c1ccccc1C`, the Potency entry was “inactive”.

In the case of `Cc1ncc([N+](=O)[O-])n1C`, the Potency result was “inactive”.

Turning to `Oc1ccc(O)cc1`, the Potency result is “inactive”.

With `NC1CCCCC1`, the Potency entry is “inactive”.

Consider `O=C(O)CN(CC(=O)O)CC(=O)O`, for which the Potency result is “inactive”.

Regarding `Nc1cc(Cl)c(N)c(Cl)c1`, the Potency result was “inactive”.

Regarding `C1N2CN3CN1CN(C2)C3`, the Potency result was “inactive”.

Take `COc1cc(O)c(C(=O)c2ccccc2)cc1S(=O)(=O)O`: the Potency result was “inactive”.

Turning to `CCCOC(=O)NCCCN(C)C`, the Potency result was “inactive”.

Regarding `Cc1ccc(S(=O)(=O)N=C=O)cc1`, the Potency result was “inactive”.
